Source: PubChem
Rows were chosen to be rich in hits. Some 5.7% of all compounds tested hit in one or more screens of this group.
hgDAF-12 ag = activates the H. glycines DAF-12 receptor ligand-binding domain. HEK293 GAL4-hgDAF12 UAS-luciferase reporter, agonist luminescence; normalized to butyrate control. activation, % at 6.8 µM. 370,000 tested, 1.8% active;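 active means activation above a cutoff set at the mean of all screened compounds plus 3 SD, cut at about 10% in these data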
DAX1 inh-1 = blocks DAX1 repression of SF-1 activated StAR promoter; 370,000 tested, 1.1% active; inhibition, % at 6.8 µM; HEK293T StAR-luciferase reporter, SF-1/DAX-1 repression relief;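 active means inhibition above the mean over all tested compounds plus 3 SD, cut at about 3.6% in these data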;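 further: higher inhibition means more luminescence from relief of DAX-1 repression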
ssDAF12 agonist = activators of S. stercoralis DAF-12 nuclear receptor | 370,000 tested, 1% active | activation, % at 6.8 µM | HEK293 ssDAF-12/GRIP1 lit1-tk-luc reporter, luminescence; % of 3 µM dafachronic acid response;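 active means activation above the mean over all tested compounds plus 3 SD, cut at about 0.9% in these data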
DAX1 inh-2 = inhibitors of human orphan nuclear receptor DAX1 (NR0B1) | inhibition, % at 6.75 µM | 340,000 tested, 0.99% active | HEK293 Gal4-DAX1 luciferase reporter, luminescence | AID 504766 | P51843;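 active means inhibition above the mean over all tested compounds plus 3 SD, cut at about 4.2% in these data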;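 further: inhibition shows as a rise in luminescence from relieved DAX1 repression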
AHR activator = activates the human aryl hydrocarbon receptor; AID 2796; activation, % at 5 µM; 320,000 tested, 2.5% active; AHR-responsive luciferase reporter cells, luminescence; P35869; in the data active means activation above about 47%
Target sequence (P35869 whole entry, looked up): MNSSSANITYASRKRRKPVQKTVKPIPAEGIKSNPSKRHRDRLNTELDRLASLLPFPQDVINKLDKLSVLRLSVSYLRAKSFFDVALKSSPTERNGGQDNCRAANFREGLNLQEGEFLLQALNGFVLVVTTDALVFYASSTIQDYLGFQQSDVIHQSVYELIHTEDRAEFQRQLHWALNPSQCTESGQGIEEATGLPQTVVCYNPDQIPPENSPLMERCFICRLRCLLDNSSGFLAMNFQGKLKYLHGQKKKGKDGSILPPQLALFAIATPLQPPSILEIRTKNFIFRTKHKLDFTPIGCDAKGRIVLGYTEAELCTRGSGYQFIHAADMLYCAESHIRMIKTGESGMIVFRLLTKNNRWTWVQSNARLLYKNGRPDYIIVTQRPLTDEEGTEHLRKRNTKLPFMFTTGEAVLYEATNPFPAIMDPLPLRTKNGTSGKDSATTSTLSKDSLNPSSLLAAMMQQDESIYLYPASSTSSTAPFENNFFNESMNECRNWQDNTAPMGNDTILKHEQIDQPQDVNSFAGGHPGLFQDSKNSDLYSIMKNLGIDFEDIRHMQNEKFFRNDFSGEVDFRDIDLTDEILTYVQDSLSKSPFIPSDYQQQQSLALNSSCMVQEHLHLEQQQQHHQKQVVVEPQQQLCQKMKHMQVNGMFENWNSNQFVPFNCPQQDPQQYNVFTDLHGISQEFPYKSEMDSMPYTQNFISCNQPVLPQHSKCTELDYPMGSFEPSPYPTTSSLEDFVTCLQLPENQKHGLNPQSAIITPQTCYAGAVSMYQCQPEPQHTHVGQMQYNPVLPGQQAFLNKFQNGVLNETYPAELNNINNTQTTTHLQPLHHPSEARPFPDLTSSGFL
hcDAF12 agonist = activators of H. contortus DAF-12 nuclear receptor | HEK293 hcDAF-12 lit1-tk-luc reporter, luminescence; 0% DMSO, 100% Δ7-dafachronic acid | 370,000 tested, 1.4% active | activation, % at 6.8 µM;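 active means activation above the mean of all tested compounds plus 3 SD, cut at about 5.5% in these data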
Of the large screens only hits and unclear results are named; the others gave an inactive call; ! = not active in a repeat.

O=P(c1ccccc1)(c1ccccc1)C(O)c1ccccn1 (configuration not stated)	ssDAF12 agonist 1.2 (no result: DAX1 inh-2)
COc1ccc(C2=Cc3ccc(OC(C)=O)cc3OC2)cc1	DAX1 inh-2 5.5 (no result: AHR activator)
COc1cccc(C(=O)N(CN2CCCC2=O)c2cccc(Cl)c2)c1	none
C(=N\Nc1nc(-c2cccnc2)nc2ccccc12)/c1ccccc1	AHR activator 58 (no result: DAX1 inh-2)
Cc1cc(O)ccc1NC(=S)NC(=O)c1cncc(Br)c1	AHR activator 60.2
Cc1cccc(-n2nnc(C(=O)Nc3ccc(F)cc3)c2N)c1	hgDAF-12 ag 12
Cn1cncc1C#Cc1c(C=O)[nH]c2ccccc12	AHR activator 68
N#C/C(=C/c1ccc(N2CCCCC2)o1)C(=O)Nc1ccc(Cl)cc1	hgDAF-12 ag 11
COc1ccc2cc(-c3cccc4[nH]cc(C)c34)ccc2c1	ssDAF12 agonist 1.5 (no result: DAX1 inh-2, AHR activator)
Cc1cc(Br)cn2c(Cc3ccccc3)c(C3CCCCC3)nc12	none (no result: DAX1 inh-2, AHR activator)
CC1=Nc2ccccc2/C1=C\c1sc(Nc2ccc(C)cc2)nc1O	AHR activator 79
CN1CCCCC(NC(=O)c2ccccc2)C1=O (configuration not stated)	none (no result: DAX1 inh-2, AHR activator)
O=C(NNc1nc2c(F)cccc2s1)c1ccc(F)cc1	ssDAF12 agonist 1.3
Nc1cc(C(F)(F)F)ccc1Nc1ccccc1	ssDAF12 agonist 0.9
CCCCN(C)CCNC(=O)c1ccc(Cn2c(=S)[nH]c3ccc(Br)cc3c2=O)cc1	DAX1 inh-1 4.0
O=C(NCC1CCCN(Cc2nccs2)C1)c1cccc2ccccc12 (configuration not stated)	none
Cc1nc2ncnn2c(C)c1CCC(=O)Nc1ccc(S(=O)(=O)N2CCCCCC2)cc1	none
c1ccc(CSc2nnc(-c3cccnc3)o2)cc1	none
Cn1cnnc1SCC(=O)Nc1ccccc1	none
O=C(Nc1ccc(Cl)cc1C(=O)Nc1ccc(Br)cn1)c1ccco1	AHR activator 61
O=C(Nc1ccc2c(c1)OCCO2)c1cnc2n(c1=O)CCS2	DAX1 inh-1 3.7
CN1CCN(c2nc(-c3cc4ccccc4o3)cs2)CC1	none
O=C(Nc1ccc(S(=O)(=O)Nc2nccs2)cc1)C1=NN(c2ccccc2)C(=O)CC1	ssDAF12 agonist 1.2
CCOc1ccccc1NC(=O)c1ccc(C(=O)Nc2ccccc2OCC)nc1	AHR activator 72.0
CC1Oc2ccccc2N(CC(=O)NCc2ccc3c(c2)OCO3)C1=O (configuration not stated)	hgDAF-12 ag 11
O=C(Nc1cc(-c2ccccc2)cs1)c1ccco1	none (no result: AHR activator)
COc1cccc(NC(=O)CN(C)C(=O)c2cc3c(s2)CCCCC3)c1	none
CN(C1CC(C)(C)N(O)C(C)(C)C1)S(=O)(=O)CC12CCC(CC1=O)C2(C)C (configuration not stated)	none
Cc1ccc(C(=O)/C=C/Nc2cccc([N+](=O)[O-])c2)o1	hgDAF-12 ag 11, hcDAF12 agonist 5.8
CC(=O)N1CCc2cc(Br)c(S(=O)(=O)CCC(=O)N3CCN(c4ccccn4)CC3)cc21	none (no result: DAX1 inh-2, AHR activator)
COc1ccc(Cl)cc1N/C(N)=N/c1nc(C)cc(C)n1	none
O=C(NCc1cccnc1)c1cc(-c2ccccc2)on1	hgDAF-12 ag 11.7
Nn1c(SCC(=O)NCCC2=CCCCC2)nnc1C(F)(F)F	AHR activator 49.5 (no result: hgDAF-12 ag, DAX1 inh-1, ssDAF12 agonist, hcDAF12 agonist)
O=C(O)c1cccc2c1C(=O)c1cc([N+](=O)[O-])cc([N+](=O)[O-])c1-2	ssDAF12 agonist 0.9 (no result: AHR activator)
CSc1nc(N)n2nc(C)cc2n1	none (no result: DAX1 inh-2, AHR activator)
CC(=O)c1cccc(Nc2cc(C)nc3c(C)cc(C)cc23)c1	AHR activator 56
CN1CCN(c2ccncc2S(=O)(=O)N2CCCCC2)CC1	DAX1 inh-2 4.9
CCOc1ccc(NC(=O)CN2CCc3ccccc3C2)cc1	none
CC(C)(C)CN1CCN(Cc2cc3ccccc3[nH]2)CC1CCO (configuration not stated)	hcDAF12 agonist 6.3
C/C(CC(=O)Nc1ccc(N(C)C)cc1)=N\NC(=O)c1cnccn1	AHR activator 51.6
COc1ccccc1NC(=S)N1CCC(c2nc3cc(C)c(C)cc3[nH]2)CC1	AHR activator 52.0
CCC(c1nnnn1-c1ccc2c(c1)OCCO2)N1CCN(CCN2CCOCC2)CC1 (configuration not stated)	none (no result: DAX1 inh-2, AHR activator)
O=C1/C(=C/c2cccs2)Cc2ccccc21	none
Cc1ccc(S(N)(=O)=O)cc1	none
Cc1ccc(N/N=C/c2cccnc2)cc1	none
Cc1ccc2nc(-c3cccc(Br)c3)c(Cc3ccccc3)n2c1	DAX1 inh-1 4.2, ssDAF12 agonist 1.9, hcDAF12 agonist 8.1 (no result: DAX1 inh-2, AHR activator)
CCc1ccc(S(=O)(=O)Nc2c(C)nc3nc[nH]n3c2=O)cc1	DAX1 inh-2 8.0
CCn1c(/N=C/c2ccc(OC)cc2O)nc2ccccc21	none
O=C(CN1CCCCCC1)Nc1ccc([N+](=O)[O-])cc1Br	none
CCCCc1cc(=O)oc2cc(C)cc(OCC(=O)Nc3cccnc3)c12	AHR activator 51
CC1(C)NC(=O)N(CC(O)CN2CCCCC2)C1=O (configuration not stated)	none
Cn1c(=O)n(CC(=O)O)c(=O)c2c1nc1n2CCS1	DAX1 inh-2 6.4!
O=C(NC1CCCCC1)C(c1ccccc1F)n1c(=O)c(-c2ccco2)nc2ccccc21 (configuration not stated)	none (no result: DAX1 inh-2, AHR activator)
CC(=O)c1ccc(N2CCN(C(=O)[C@H](C)NC(=O)c3ccccc3Cl)CC2)cc1	DAX1 inh-2 6.0
Cc1c(Cc2ccccc2)c(=O)oc2cc(OC(C)C(=O)NCC3CCC(C(=O)O)CC3)c(Cl)cc12 (configuration not stated)	DAX1 inh-2 4.6
O=C(O)CCc1c(C(=O)O)[nH]c2ccccc12	none
COc1ccc(Nc2ncnc3c2oc2ccccc23)cc1	hgDAF-12 ag 12
OCC#CCSc1nnc(-c2ccncc2)o1	none
Cc1sc2nc(CSc3nc4ccccc4s3)[nH]c(=O)c2c1C	none (no result: DAX1 inh-2)
CC(C)(C)c1cc(NCCCn2ccnc2)n2ncc(-c3ccc(Cl)cc3)c2n1	hgDAF-12 ag 10
Cc1sc2ncnc(N/N=C/c3ccc(O)cc3)c2c1C	none
Cc1cccc(C(=O)N2CCCC(CCC(=O)N3CCN(c4ccccn4)CC3)C2)c1C (configuration not stated)	none
COc1ccc(S(=O)(=O)Nc2cc3c4c(oc3c3ccccc23)CC(C)(C)CC4=O)cc1	none
O=C(O)C1C2C=CC(C2)C1C(=O)N1CCc2ccccc21 (configuration not stated)	hcDAF12 agonist 5.6
COc1ccc(-n2c(CCc3ccccc3)nnc2SCC(=O)c2ccccc2)cc1	none
COc1ccc(CNC(=O)/C=C/c2ccccc2[N+](=O)[O-])cc1	none
O=C(O)CSc1nnc(Cc2cccc3ccccc23)n1-c1cc(C(F)(F)F)cc(C(F)(F)F)c1	DAX1 inh-2 5.7
Cc1ccc(OCC(=O)Nc2ccc(C)c(F)c2)c([N+](=O)[O-])n1	DAX1 inh-1 3.7 (no result: AHR activator)
Cc1cc(C(F)(F)F)nn1Cc1n[nH]c(=S)n1-c1cccc(Cl)c1	none
CCCn1c(O)c(N=NC(=O)CNC(=O)Cc2ccc(OC)cc2)c2ccccc21	none
